What follows are compounds tested against Tyrosine-protein kinase Fes/Fps (Homo sapiens) (UniProt P07332). Settings: at 1 µM.
Sequence of Tyrosine-protein kinase Fes/Fps (Homo sapiens) (P07332 whole entry): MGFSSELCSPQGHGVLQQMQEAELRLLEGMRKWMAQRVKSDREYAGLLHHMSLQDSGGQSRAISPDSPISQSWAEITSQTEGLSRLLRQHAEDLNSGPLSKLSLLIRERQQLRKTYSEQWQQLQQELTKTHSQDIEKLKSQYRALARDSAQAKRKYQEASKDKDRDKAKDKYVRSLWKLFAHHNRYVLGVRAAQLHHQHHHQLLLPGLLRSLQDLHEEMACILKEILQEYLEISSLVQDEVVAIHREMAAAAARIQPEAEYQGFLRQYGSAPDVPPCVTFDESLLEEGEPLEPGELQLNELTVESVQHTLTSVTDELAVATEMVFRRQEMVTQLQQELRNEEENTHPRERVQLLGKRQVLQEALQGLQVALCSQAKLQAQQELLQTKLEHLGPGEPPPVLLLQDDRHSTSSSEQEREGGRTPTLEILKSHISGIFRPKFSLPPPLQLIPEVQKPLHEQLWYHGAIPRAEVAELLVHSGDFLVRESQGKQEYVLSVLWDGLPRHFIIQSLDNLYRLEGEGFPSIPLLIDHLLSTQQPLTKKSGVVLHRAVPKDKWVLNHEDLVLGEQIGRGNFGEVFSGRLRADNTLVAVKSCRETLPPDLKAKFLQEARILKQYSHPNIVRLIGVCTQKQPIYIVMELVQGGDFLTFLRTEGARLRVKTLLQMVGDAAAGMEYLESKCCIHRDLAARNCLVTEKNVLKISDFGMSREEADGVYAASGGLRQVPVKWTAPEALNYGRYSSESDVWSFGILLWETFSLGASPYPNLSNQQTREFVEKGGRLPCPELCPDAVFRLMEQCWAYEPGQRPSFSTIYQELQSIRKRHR

Compound | inhibition
Fc1cccc(COc2ccc(Nc3ncnc4sc(-c5cccs5)cc34)cc2Cl)c1 | 0.01%
CC1=C(C(=O)Nc2ccc3[nH]ncc3c2)C(c2ccc(F)cc2)NC(=O)N1 (stereo not drawn) | 0.3%
CCn1c(-c2nonc2N)nc2c(N3CCCC3)nccc21 | -3.78%
NS(=O)(=O)c1ccc(N/N=C2\C(=O)Nc3ccc(C(=O)NCCc4c[nH]cn4)cc32)cc1 | 8.37%
CC(C)=Cc1cccc2c1/C(=N/Nc1ccc(S(N)(=O)=O)cc1)C(=O)N2 | 2.29%
COc1cc2ncn(-c3cc(O[C@H](C)c4ccccc4Cl)c(C(N)=O)s3)c2cc1OC | 5.11%
COc1cc2ncn(-c3cc(O[C@@H](C)c4ccccc4Cl)c(C(N)=O)s3)c2cc1OC | 2.83%
Fc1cccc(COc2ccc(Nc3ncnc4cc(-c5ccc[nH]5)sc34)cc2Cl)c1 | 1.5%
CN1CCC(C(=O)Nc2n[nH]c3nnc(-c4ccccc4)cc23)CC1 | 3.43%
Cn1cc(C=C2C(=O)Nc3cccnc32)c2ccccc21 | 2.19%
COc1ccc(-c2nn3ncccc3c2-c2ccnc(Nc3ccc(Cl)c(C(F)(F)F)c3)n2)cc1 | 1.82%
NC(=O)c1cccc(Nc2nccc(Nc3cccc4[nH]ncc34)n2)c1 | 10.9%
COc1ccc(-c2ccncc2)cc1C(N)=O | 3.83%
CS(=O)(=O)CCN(CC#N)Cc1ccc(-c2ccc3ncnc(Nc4ccc(OCc5cccc(F)c5)c(Cl)c4)c3c2)o1 | 0.27%
CNC(=O)c1cncc(/C=C/c2c(Cl)cccc2Cl)c1 | 4.62%
CCn1c(-c2nonc2N)nc2c(C#CC(C)(C)O)nc(CN3CCCC3)cc21 | -0.58%
COc1ccccc1Nc1ncc(-c2ccccc2)o1 | 3.85%

Compound | inhibition
Cc1nn(C)c2cc(N(C)c3ccnc(Nc4cccc(S(N)(=O)=O)c4)n3)ccc12 | 6.14%
CCn1c(-c2nonc2N)nc2cncc(C(=O)N3CC[C@H](N)C3)c21 | 2.26%
O=C(Nc1n[nH]c2nc(-c3ccco3)c(Br)cc12)C1CC1 | 3.27%
COc1ccc(-c2coc3ncnc(N)c23)cc1 | 5.04%
O=C1NC(=O)C(c2cccc(Cl)c2)=C1Nc1ccc(O)c(Cl)c1 | 1.14%
CS(=O)(=O)CCNCc1ccc(-c2ccc3ncnc(Nc4ccc(OCc5cccc(F)c5)c(C(F)(F)F)c4)c3c2)o1 | 2.85%
O=C1NC(=O)C(c2ccccc2Cl)=C1Nc1cccc(O)c1 | 2.5%
COc1cc2ncn(-c3cc(OCc4ccccc4Cl)c(C(N)=O)s3)c2cc1OC | 0.38%
Nc1ncnc2occ(-c3ccc(NC(=O)Nc4cccc(C(F)(F)F)c4)cc3)c12 | 4.91%
COc1cc(C=NNc2ncnc3c2cnn3-c2ccccc2)ccc1O | 4.03%
CC1=C(C(=O)Nc2ccc3[nH]ncc3c2)C(c2ccc(Cl)c(Cl)c2)CC(=O)N1 (stereo not drawn) | 2.35%
NC(=O)c1ccc(-c2nc(-c3ccccn3)c(-c3ccc4c(c3)OCO4)[nH]2)cc1 | 2.16%
COc1cccc(-n2ncc3c(N/N=C/c4cccc(F)c4)ncnc32)c1 | 0.83%
Cc1nnc(-c2ccc(C)c(-c3ccc(C(=O)Nc4cccc(C#N)c4)cc3)c2)o1 | 2.11%
N#Cc1c(NC(=O)c2cccc3ccccc23)sc2c1CCCC2 | 2.36%
Cc1ccc(NC(=O)c2ccnc(N3CCCC3)c2)cc1-c1ccc(C(=O)NCC2CC2)cc1 | 5.19%
COc1cc2ncn(-c3cc(OCc4ccccc4C(F)(F)F)c(C(N)=O)s3)c2cc1OC | 1.4%

Each compound was assayed against Fibroblast growth factor receptor 1 (Homo sapiens) (UniProt P11362). Settings: at 0.1 µM.
Sequence of Fibroblast growth factor receptor 1 (Homo sapiens) (P11362 22-822 limits assumed): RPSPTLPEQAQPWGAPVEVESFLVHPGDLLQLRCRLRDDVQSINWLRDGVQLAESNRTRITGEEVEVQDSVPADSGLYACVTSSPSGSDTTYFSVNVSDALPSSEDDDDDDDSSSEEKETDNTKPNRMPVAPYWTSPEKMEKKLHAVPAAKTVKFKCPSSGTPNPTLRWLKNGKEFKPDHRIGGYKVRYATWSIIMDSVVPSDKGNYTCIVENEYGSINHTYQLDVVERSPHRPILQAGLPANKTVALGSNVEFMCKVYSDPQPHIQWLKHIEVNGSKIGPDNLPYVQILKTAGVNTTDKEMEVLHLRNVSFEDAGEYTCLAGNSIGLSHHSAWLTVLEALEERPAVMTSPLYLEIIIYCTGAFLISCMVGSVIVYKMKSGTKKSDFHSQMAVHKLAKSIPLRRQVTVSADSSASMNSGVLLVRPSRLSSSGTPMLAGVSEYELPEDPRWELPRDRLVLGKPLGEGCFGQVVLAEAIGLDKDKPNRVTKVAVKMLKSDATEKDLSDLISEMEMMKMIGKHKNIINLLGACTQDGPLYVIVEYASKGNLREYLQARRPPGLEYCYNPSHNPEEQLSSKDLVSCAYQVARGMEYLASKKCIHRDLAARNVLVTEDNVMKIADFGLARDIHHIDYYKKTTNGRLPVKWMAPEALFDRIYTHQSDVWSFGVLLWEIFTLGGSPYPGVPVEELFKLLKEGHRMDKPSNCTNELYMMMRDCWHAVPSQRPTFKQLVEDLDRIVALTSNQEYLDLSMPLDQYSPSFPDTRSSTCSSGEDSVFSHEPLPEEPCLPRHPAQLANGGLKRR

Compound | inhibition
Fc1cccc(COc2ccc(Nc3ncnc4sc(-c5cccs5)cc34)cc2Cl)c1 | 4.36%
CC1=C(C(=O)Nc2ccc3[nH]ncc3c2)C(c2ccc(F)cc2)NC(=O)N1 (stereo not drawn) | -0.9%
CCn1c(-c2nonc2N)nc2c(N3CCCC3)nccc21 | -3.71%
NS(=O)(=O)c1ccc(N/N=C2\C(=O)Nc3ccc(C(=O)NCCc4c[nH]cn4)cc32)cc1 | 3.36%
CC(C)=Cc1cccc2c1/C(=N/Nc1ccc(S(N)(=O)=O)cc1)C(=O)N2 | -0.4%
COc1cc2ncn(-c3cc(O[C@H](C)c4ccccc4Cl)c(C(N)=O)s3)c2cc1OC | 4.42%
COc1cc2ncn(-c3cc(O[C@@H](C)c4ccccc4Cl)c(C(N)=O)s3)c2cc1OC | 2.01%
Fc1cccc(COc2ccc(Nc3ncnc4cc(-c5ccc[nH]5)sc34)cc2Cl)c1 | -1.92%
CN1CCC(C(=O)Nc2n[nH]c3nnc(-c4ccccc4)cc23)CC1 | 5.69%
Cn1cc(C=C2C(=O)Nc3cccnc32)c2ccccc21 | 6.57%
COc1ccc(-c2nn3ncccc3c2-c2ccnc(Nc3ccc(Cl)c(C(F)(F)F)c3)n2)cc1 | 1.96%
NC(=O)c1cccc(Nc2nccc(Nc3cccc4[nH]ncc34)n2)c1 | -5.24%
COc1ccc(-c2ccncc2)cc1C(N)=O | 4.37%
CS(=O)(=O)CCN(CC#N)Cc1ccc(-c2ccc3ncnc(Nc4ccc(OCc5cccc(F)c5)c(Cl)c4)c3c2)o1 | -3.34%
CNC(=O)c1cncc(/C=C/c2c(Cl)cccc2Cl)c1 | 1.94%
CCn1c(-c2nonc2N)nc2c(C#CC(C)(C)O)nc(CN3CCCC3)cc21 | -3.25%
COc1ccccc1Nc1ncc(-c2ccccc2)o1 | 8.72%

Compound | inhibition
Cc1nn(C)c2cc(N(C)c3ccnc(Nc4cccc(S(N)(=O)=O)c4)n3)ccc12 | -0.21%
CCn1c(-c2nonc2N)nc2cncc(C(=O)N3CC[C@H](N)C3)c21 | 0.26%
O=C(Nc1n[nH]c2nc(-c3ccco3)c(Br)cc12)C1CC1 | 1.76%
COc1ccc(-c2coc3ncnc(N)c23)cc1 | 3.15%
O=C1NC(=O)C(c2cccc(Cl)c2)=C1Nc1ccc(O)c(Cl)c1 | -2.65%
CS(=O)(=O)CCNCc1ccc(-c2ccc3ncnc(Nc4ccc(OCc5cccc(F)c5)c(C(F)(F)F)c4)c3c2)o1 | -1.13%
O=C1NC(=O)C(c2ccccc2Cl)=C1Nc1cccc(O)c1 | 4.34%
COc1cc2ncn(-c3cc(OCc4ccccc4Cl)c(C(N)=O)s3)c2cc1OC | 3.46%
Nc1ncnc2occ(-c3ccc(NC(=O)Nc4cccc(C(F)(F)F)c4)cc3)c12 | 8.01%
COc1cc(C=NNc2ncnc3c2cnn3-c2ccccc2)ccc1O | 1.01%
CC1=C(C(=O)Nc2ccc3[nH]ncc3c2)C(c2ccc(Cl)c(Cl)c2)CC(=O)N1 (stereo not drawn) | 0.69%
NC(=O)c1ccc(-c2nc(-c3ccccn3)c(-c3ccc4c(c3)OCO4)[nH]2)cc1 | -0.93%
COc1cccc(-n2ncc3c(N/N=C/c4cccc(F)c4)ncnc32)c1 | -2.97%
Cc1nnc(-c2ccc(C)c(-c3ccc(C(=O)Nc4cccc(C#N)c4)cc3)c2)o1 | -1.37%
N#Cc1c(NC(=O)c2cccc3ccccc23)sc2c1CCCC2 | 0.22%
Cc1ccc(NC(=O)c2ccnc(N3CCCC3)c2)cc1-c1ccc(C(=O)NCC2CC2)cc1 | -1.44%
COc1cc2ncn(-c3cc(OCc4ccccc4C(F)(F)F)c(C(N)=O)s3)c2cc1OC | -0.93%

From ChEMBL document CHEMBL1961873, “Compounds: GSK PKIS; Assays: Nanosyn kinase panel” (2012)
